This note sets out measurements from PubChem BioAssay (NCATS).

Values joined by “and” are separate entries in the source; they are usually repeats but may differ in a detail not shown here. Equal values may be shown once. Results filed as inconclusive are left out. Active and inactive are the calls of the source. Unless noted, the call rests on the fitted dose curve; in most records, active means well fitted curve in the direction sought with a large enough effect; inconclusive means small, poorly fitted or top-dose-only effect, or another doubt; inactive means no such curve, though single readings can be large; an effect the other way counts as inactive or inconclusive.

Test [1] is described as follows: qHTS Assay for Lipid Storage Modulators (AID 1519; calls by dose curve; on activity change, negative = inhibition: on the % scale 0 is the no-effect control and ±100 the full control effect). The settings on record: Drosophila S3 cells, BODIPY lipid droplet/cell ratio, laser cytometry, cells loaded with oleic acid. The method, boiled down: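 Cells seeded at 5,000 per well were treated with compounds over a concentration series and loaded with oleic acid (400 uM, as added). Lipid droplet fluorescence (488 nm excitation, 500-530 nm channel) was read by laser-scanning cytometry and normalized to 20 uM Triacsin C.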
In general terms: Quantitative high-throughput screening tests each substance at several concentrations.

The nature of test [2]: Cell Viability - LYMP2-007 (AID 979).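 Further: cells exposed to compound for 24 h before reading; 0% = DMSO only and the negative end = 92 µM tetraoctylammonium bromide; nearly all actives have a fitted effect of over 60% in size.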 Conditions: LYMP2-007 lymphoblastoid cell viability; series mostly up to 92.2 µM. The method, boiled down: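 Cells are seeded at 2500 per well and rested 5 hr. Compounds are then added over a concentration series for 24 hr at 37 C. CellTiter-Glo is added for 30 min at room temperature before luminescence reading.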
The nature of test [3]: Cell Viability - LYMP2-008 (AID 980).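 Further: cells exposed to compound for 24 h at 37 °C; on the % scale 0 is the no-effect control and ±100 the full control effect; nearly all actives have a fitted effect of over 60% in size.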 The settings on record: LYMP2-008 lymphoblastoid cell viability, qHTS; series mostly up to 92.2 µM. The method, boiled down: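 Cells seeded at 2500/well and rested 5 hr at 37 C; compounds added over a concentration range and incubated 24 hr at 37 C; CellTiter-Glo added, 30 min at room temperature; luminescence read and AC50 fitted with Hill model.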

A short description of test [4]: Cell Viability - LYMP2-010 (AID 981).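 Further: cells exposed to compound for 24 hours at 37 °C; on the % scale 0 is the no-effect control and ±100 the full control effect; nearly all actives have a fitted effect of over 55% in size.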 The settings on record: LYMP2-010 lymphoblastoid cell viability, qHTS; series mostly up to 92.2 µM. The method, boiled down:
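Steps: seed 2500 LYMP2-010 cells per well; incubate 5 hr at 37 C; add compound; incubate 24 hr at 37 C; add CellTiter-Glo, wait 30 min at room temperature; read luminescence. Concentration-response fitted to Hill equation for AC50.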

Test [5] can be described thus: Cell Viability - LYMP2-012 (AID 982).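 Further: cellular ATP by luciferase luminescence where a drop means cytotoxicity; cells exposed to compound for one day before reading; 0% = DMSO only and full loss = 92 µM tetraoctylammonium bromide; nearly all actives have a fitted effect of over 55% in size.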 The settings on record: LYMP2-012 lymphoblastoid cell viability qHTS; series mostly up to 92.2 µM.
Test [6] is described as follows: Cell Viability - LYMP2-014 (AID 983).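 Further: cells exposed to compound for 24 h at 37 °C; plate controls were DMSO only for no effect and 92 µM tetraoctylammonium bromide for full effect; nearly all actives have a fitted effect of over 50% in size.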 Conditions: LYMP2-014 lymphoblastoid cells, viability qHTS; series mostly up to 92.2 µM. Put shortly:
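Cells are plated at 2500/well and left 5 hr at 37 C. Compounds are added across a concentration range and incubated 24 hr at 37 C in complete medium. CellTiter-Glo is added, and luminescence is read after 30 min at room temperature.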

Test [7] is described as follows: Cell Viability - LYMP2-016 (AID 984).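 Further: cells exposed to compound for 24 hours at 37 °C; on the % scale 0 is the no-effect control and ±100 the full control effect; nearly all actives have a fitted effect of over 55% in size.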 The settings on record: LYMP2-016 lymphoblastoid cell viability, qHTS; series mostly up to 92.2 µM. Put shortly:
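Cells were seeded at 2500 per well and rested 5 hr before a 24 hr compound exposure at 37 C. Viability was then gauged as cellular ATP by luciferase luminescence, with AC50 values fitted to the Hill equation.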

The nature of test [8]: Cell Viability - LYMP2-018 (AID 985).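 Further: plate controls were DMSO only for no effect and tetraoctylammonium bromide at 92 µM for full effect; nearly all actives have a fitted effect of over 50% in size.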 The settings on record: LYMP2-018 lymphoblastoid cells, viability (qHTS); series mostly up to 92.2 µM. Put shortly:
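Seed 2500 lymphoblastoid cells per well, incubate 5 hr at 37 C, add compound and incubate 24 hr at 37 C, add CellTiter-Glo, wait 30 min at room temperature, then read luminescence.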

A short description of test [9]: Cell Viability - LYMP2-020 (AID 986).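 Further: cells exposed to compound for 24 h at 37 °C; plate controls were DMSO only for no effect and tetraoctylammonium bromide at 92 µM for full effect; nearly all actives have a fitted effect of over 55% in size.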 Conditions: series mostly up to 92.2 µM. The method, boiled down:
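Seed 2500 cells per well and incubate 5 hr at 37 C. Add compounds at a concentration series and incubate 24 hr at 37 C. Add CellTiter-Glo, wait 30 min at RT, read luminescence, and fit a Hill curve for AC50.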

Test [10] is described as follows: Cell Viability - LYMP2-022 (AID 987). The settings on record: LYMP2-022 lymphoblastoid cell viability; series mostly up to 92.2 µM. The method, boiled down:
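Cells were seeded at 2500 per well, rested 5 hr at 37 C, and treated with titrated compounds for 24 hr at 37 C. Cellular ATP was then quantified by luciferase luminescence, and AC50 values were derived from Hill-modelled concentration-response curves.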

Test [11] in a line: Cell Viability - LYMP2-024 (AID 988).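 Further: plate controls were DMSO only for no effect and 92 µM tetraoctylammonium bromide for full effect; nearly all actives have a fitted effect of over 60% in size.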 The settings on record: LYMP2-024 lymphoblastoid cell viability; series mostly up to 92.2 µM. Put shortly: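 qHTS cytotoxicity, human lymphoblastoid line, complete medium; 24 h cpd treatment, 37 C; CellTiter-Glo ATP luminescence readout; tetraoctylammonium bromide positive control; AC50 via Hill fit.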
Test [12] is described as follows: Cell Viability - LYMP2-026 (AID 989).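 Further: cells exposed to compound for 24 h at 37 °C; on the % scale 0 is the no-effect control and ±100 the full control effect; nearly all actives have a fitted effect of over 50% in size.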 The settings on record: LYMP2-026 lymphoblastoid cell viability, qHTS; series mostly up to 92.2 µM. Put shortly:
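Cells are seeded at 2500 per well and held 5 hr at 37 C. Compounds are added in concentration series for 24 hr, then CellTiter-Glo reagent is applied and luminescence read.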

Test [13] in a line: Cell Viability - LYMP1-002 - Assay at 24 hr (AID 993). Further: on the % scale 0 is the no-effect control and ±100 the full control effect. The settings on record: LYMP1-002 lymphoblastoid cells viability; series mostly up to 92.2 µM. The method, boiled down: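 Acute toxicity is measured as concentration-dependent loss of cellular ATP in a human lymphoblastoid line (Coriell LYMP1-002) after 24 h treatment in complete medium. ATP is quantified by luciferase luminescence and AC50 derived by Hill modelling.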

The nature of test [14]: Cell Viability - LYMP1-002 - Assay at 40 hr (AID 994).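 Further: 0% = DMSO only and full inhibition = 92 µM tetraoctylammonium bromide; nearly all actives have a fitted effect of over 60% in size.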 The settings on record: LYMP1-002 lymphoblastoid cell viability; series mostly up to 92.2 µM. The method, boiled down: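 Cells are plated at 2500 per well and rested 5 hr at 37 C. Compounds are added and incubated 40 hr at 37 C. CellTiter-Glo reagent is added for 30 min at room temperature before luminescence is read.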

The target of test [15] is Alpha-galactosidase A (Homo sapiens) (UniProt P06280). The test is described as follows: Counterscreen for Glucocerebrosidase Inhibitors: qHTS Assay for Human alpha-Galactosidase at pH 4.5 (AID 992). Further: 0% is about no effect. The settings on record: purified enzyme, fluorogenic substrate; series mostly up to 76.9 µM. Put shortly:
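Each compound is preincubated briefly with 2 nM enzyme before substrate addition (80 uM); plates then sit 20 min at ambient temperature, are quenched with 1M NaOH/1M glycine, and read fluorometrically.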
(In general: The purpose of a counterscreen is to sort out artefacts and off-target activity.)

Test [16] concerns the target alpha-glucosidase (Oryza sativa, rice) (UniProt Q653V4). The test is described as follows: Counterscreen for Glucocerebrosidase Inhibitors: qHTS Assay for Rice alpha-Glucosidase at pH 5.0 (AID 997).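 Further: 0% = full activity with enzyme and -100% = basal without enzyme.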 Conditions: rice alpha-glucosidase enzyme activity; series mostly up to 76.9 µM. Put shortly: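 Endpoint fluorogenic assay at pH 5.0: compounds (0.7 nM to 77 uM) titrated against 4 nM rice enzyme and 400 uM 4-MU-alpha-glucoside for 20 min at room temperature; NaOH/glycine stop, read ex 365/em 440 nm, Hill-fitted AC50.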

The nature of test [17]: Counterscreen for APE1 Inhibitors: Fluorescent Dye Displacement Validation Assay (AID 1707).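 Further: plate controls were ThO with dsDNA and no compound for no effect and ThO without dsDNA for full effect.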 Conditions: fluorescent dye displacement from DNA; series mostly up to 57.1 µM. Put shortly:
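Loss of Thiazole Orange fluorescence marks promiscuous DNA binders. The dye (250 nM) is mixed with 50 nM abasic-site dsDNA in pH7.5 Tris buffer containing MgCl2, then compounds are added and emission is read once.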

Test [18] has as its target Endonuclease 4 (Escherichia coli (strain K12)) (UniProt P0A6C1). The test is described as follows: Counterscreen for APE1 Inhibitors: qHTS Validation Assay for Inhibitors of Endonuclease IV (AID 1708). Further: potency means the concentration at half of the fitted maximal effect. On activity change, negative = inhibition: on the % scale 0 is the no-effect control and ±100 the full control effect. Conditions: E. coli endonuclease IV, DNA cleavage fluorescence; series mostly up to 57.1 µM. The method, boiled down: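 Conditions: 2 nM enzyme, 50 nM TAMRA/BHQ-2 substrate, pH 7.5 Tris buffer with 2 mM MgCl2, RT. Compound preincubation 15 min; readout three fluorescence reads 60 s apart, third-minus-first.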

Test [19] concerns the target DNA repair nuclease/redox regulator APEX1 (Homo sapiens) (UniProt P27695). The experiment in a line: qHTS Validation Assay for Inhibitors of the Human Apurinic/apyrimidinic Endonuclease 1 (APE1) (AID 1705; further: potency means the concentration at half of the fitted maximal effect). Conditions: purified APE1 endonuclease activity, fluorescence, titration; series mostly up to 57.1 µM. The method, boiled down:
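qHTS, 1536-well. APE1 + cpd 15 min RT → 50 nM TAMRA/BHQ-2 THF-abasic dsDNA substrate → kinetic fluorescence, 3 reads/60 s; delta(read3−read1) = reaction progress. No-enzyme buffer = negative control.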

Setting [20] is: measured here: cell count channel max response.
Where [21] appears, read: measured here: lipid channel max response.

Chain of DNA repair nuclease/redox regulator APEX1 (Homo sapiens) (P27695 whole entry, looked up): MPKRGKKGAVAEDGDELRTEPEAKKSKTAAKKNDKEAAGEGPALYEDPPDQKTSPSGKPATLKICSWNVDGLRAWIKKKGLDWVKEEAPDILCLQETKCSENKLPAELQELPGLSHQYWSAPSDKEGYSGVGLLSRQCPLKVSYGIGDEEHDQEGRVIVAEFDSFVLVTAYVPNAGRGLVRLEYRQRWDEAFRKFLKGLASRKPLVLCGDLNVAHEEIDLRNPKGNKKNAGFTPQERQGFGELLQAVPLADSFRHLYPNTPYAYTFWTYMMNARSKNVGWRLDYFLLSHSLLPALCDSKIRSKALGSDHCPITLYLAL
Chain of Alpha-galactosidase A (Homo sapiens) (P06280 whole entry, looked up): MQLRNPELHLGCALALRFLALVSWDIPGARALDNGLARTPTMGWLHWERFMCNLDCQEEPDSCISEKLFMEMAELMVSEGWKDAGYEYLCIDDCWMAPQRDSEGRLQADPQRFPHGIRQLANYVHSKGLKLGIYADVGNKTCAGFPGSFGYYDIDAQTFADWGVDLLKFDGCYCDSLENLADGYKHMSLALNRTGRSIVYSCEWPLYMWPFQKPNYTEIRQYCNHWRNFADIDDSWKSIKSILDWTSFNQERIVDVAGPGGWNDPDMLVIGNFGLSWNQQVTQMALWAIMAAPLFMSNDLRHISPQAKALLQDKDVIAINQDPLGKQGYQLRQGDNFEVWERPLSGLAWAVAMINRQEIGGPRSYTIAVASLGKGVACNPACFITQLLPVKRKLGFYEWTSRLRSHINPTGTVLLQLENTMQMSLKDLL

Consider `CCCCCCCCCCCCCCCCCCOCC(O)CO` (centres undefined), for which, in test [1] (at 57.5 µM (top of the series)), the activity change, negative = inhibition is 4.1% (inactive). Moreover, the max response in [1] (setting [20]) is 15.6%; in [1] (setting [21]), 19.9%.

Turning to `CCn1cc(C(=O)O)c(=O)c2cnc(N3CCNCC3)nc21`, the activity change, negative = inhibition is -2.05% (inactive) in test [1] (at 25.7 µM (top of the series)) and 0.203% (inactive) in test [1] (at 57.5 µM (top of the series)). For the same compound, the max response in test [1] (setting [20]) is 0.27% and 20.9%; in [1] (setting [21]), -1.56% and 23.6%.

For the compound `CC1(C)[C@@H]2CC[C@@]1(C)C(=O)C2`, the Potency result in [2], in test [3], in test [4], in test [7], in test [8] and in test [9] was “inactive” each time. The Potency entry in test [10], in test [12], in [13] and in [14] was “inactive” throughout. For the same compound, the compound was classed as inactive in test [5], in test [6] and in test [11]. Moreover, the activity change, negative = inhibition in test [1] (at 57.5 µM (top of the series)) was 1.5% (inactive). The max response in test [1] (setting [20]) is -8.09%; in test [1] (setting [21]), -6.29%.

Take `NC(N)=NCCC[C@H](N)C(=O)O`: the compound was called inactive in test [15] and in test [16]. Moreover, the activity change, negative = inhibition in [1] (at 57.5 µM (top of the series)) is -0.95% (inactive). Besides, the max response in test [1] (setting [20]) is -7.59%; in [1] (setting [21]) it was -6.54%. For the same compound, the Potency result in test [17] and in test [18] was “inactive” throughout.

On to `CCN(CC)CCCC(C)Nc1c2ccc(Cl)cc2nc2ccc(OC)cc12` (centres undefined), for which the activity change, negative = inhibition in test [1] (at 57.5 µM (top of the series)) is 9.16% (inactive) and 1.41% (inactive). Further, the max response in [1] (setting [20]) was 2.35% and -26.6%; in test [1] (setting [21]), 14.1% and -23.7%. Also, the Potency in test [19] is 15.8 µM (active); in test [18], 12.6 µM (active).

`O=C1c2c(O)cccc2Cc2cccc(O)c21`: the Potency result in test [2], in test [3], in test [4], in test [7], in test [8] and in test [9] was “inactive” throughout. For the same compound, the Potency entry in test [10], in test [12], in [13] and in test [14] was “inactive” each time. In addition, the call in test [5], in test [6] and in [11] was inactive. The activity change, negative = inhibition in test [1] (at 57.5 µM (top of the series)) was 2.53% (inactive). The max response in test [1] (setting [20]) was found to be 14.4%; in test [1] (setting [21]), 20.2%.

Regarding `O=C1O[C@H]([C@@H](O)CO)C(O)=C1O`, the Potency result in [2], in test [3], in [7], in [8], in test [9] and in [10] was “inactive” in each case. Moreover, the Potency result in [12], in test [13] and in test [14] was “inactive” each time. The call in [5], in test [6] and in test [11] was inactive.

With `Oc1cccc(O)c1`, the Potency entry in test [2], in test [3], in test [4], in [7], in [8] and in [9] was “inactive” in each case. In addition, the Potency entry in test [10], in [12], in test [13] and in [14] was “inactive” throughout. The call in [5], in test [6] and in [11] was inactive. Further, the activity change, negative = inhibition in test [1] (at 57.5 µM (top of the series)) is 4.72% (inactive). Moreover, the max response was 10.3% in test [1] (setting [20]) and 16.6% in test [1] (setting [21]).
